Integrin act MD = activators of alpha7 integrin expression for muscular dystrophy; alpha7betagal myoblasts, beta-gal FDG fluorescence, 48 h; Potency, µM (highest dose often 38.3 µM), actives largely listed as activators; hit rate 0.064% among 350,000; AID 624291; note: nearly all actives have a fitted effect of over 60% in size
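alpha7betagal+/- myoblasts (passage 13, 250/well) treated 48 h at 37C with compounds at 1:260 dilution of DMSO stock. Lysed, then beta-galactosidase activity read as FDG fluorescence (ex 480/em 540) after 30 min, with pre-read for autofluorescence.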
BRCA1 expr up = activators of BRCA1 expression. hit rate 1.1% among 380,000. MCF7-BRCA1-FFLuc reporter, luminescence, 48 h; response scale: scaled: vehicle 0%, 10 µM genistein 100%. AID 624202. Potency, µM (highest dose often 46.1 µM), most hits filed as activators; note: nearly all actives have a fitted effect of over 80% in size
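48 h compound treatment of MCF7-BRCA1-FFLuc cells (phenol-red free MEM, 37 °C), then 15 min with luciferase substrate and luminescence imaging.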
GLP-1R agonist = agonists of human GLP-1 receptor; Potency, µM (top dose mostly 45.6 µM), most hits filed as activators; AID 624172; HEK293 GLP-1R CRE-luciferase, luminescence, 4-6 h; cells express a hypersensitive GLP-1R form; hit rate 0.007% among 380,000
Target sequence (P43220 whole entry, looked up): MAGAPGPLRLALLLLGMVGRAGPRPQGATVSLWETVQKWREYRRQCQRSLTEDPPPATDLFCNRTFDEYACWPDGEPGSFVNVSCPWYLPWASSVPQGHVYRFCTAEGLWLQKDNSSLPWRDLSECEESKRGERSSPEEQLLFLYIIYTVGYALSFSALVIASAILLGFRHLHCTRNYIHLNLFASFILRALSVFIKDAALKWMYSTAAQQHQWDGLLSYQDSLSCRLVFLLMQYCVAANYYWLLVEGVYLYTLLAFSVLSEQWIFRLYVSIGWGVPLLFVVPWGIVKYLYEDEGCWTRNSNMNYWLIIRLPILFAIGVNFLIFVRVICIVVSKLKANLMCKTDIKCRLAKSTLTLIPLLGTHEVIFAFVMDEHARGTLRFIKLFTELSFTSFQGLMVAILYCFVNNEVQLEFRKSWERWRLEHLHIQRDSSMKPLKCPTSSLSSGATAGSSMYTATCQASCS
GLP-1R inv ag = acts as inverse agonist at human GLP-1 receptor | hit rate 1.6% among 410,000 | HEK293 GLP-1R CRE-luciferase, luminescence, 24 h; GLP-1R form is constitutively active | P43220 | Potency, µM (doses to about 38.3 µM), hits mostly inhibitors; note: nearly all actives have a fitted effect of over 55% in size
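Using stably transfected HEK293 (constitutively active GLP-1R, cAMP-luciferase reporter), compounds were incubated 24 hr and luciferase measured by luminescence.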
GLP1R cytotox = cytotoxicity counter-screen for GLP-1 receptor inverse agonists | HEK293 cAMP-luciferase reporter cells, luminescence, 24 h | Potency, µM (titrated, usually from 38.3 µM), usual class: inhibitors | hit rate 0.13% among 410,000 | AID 624418;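 note: loss of luciferase light is scored as toxicity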
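A 23 nL compound transfer followed 12 hours of cell culture at 37 deg C; exposure then lasted 24 hr. Luciferase assay detection reagent was dispensed and plates read for luminescence after a 12 min room-temperature wait.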
Large screens that a line does not name were inactive. Most compounds without a hit are left out; they make up all but 2.7% or so of the library. Calls come from the whole dose curve; as a rule, active = well fitted curve in the direction sought with a large enough effect; inconclusive = small, poorly fitted or top-dose-only effect, or another doubt; inactive = no such curve, though single readings can be large; an effect the other way counts as inactive or inconclusive.

COCCNC(=S)N(CCc1c(C)[nH]c2ccc(Cl)cc12)Cc1cccs1	GLP-1R inv ag 2.5µM, GLP1R cytotox inconclusive
CN(CC(=O)Nc1ccc(Cl)cc1)CC(=O)Nc1sc2c(c1C(N)=O)CCC2	GLP-1R inv ag 4µM
COc1ccc(CN(CCC#N)CCC2(c3ccccc3)CC(C)N(C)CC2C)cc1OC (stereo not given)	GLP-1R inv ag 10µM, GLP1R cytotox inconclusive
Cc1ccc(S(=O)(=O)NC(CC(C)C)C(=O)NCC(c2ccco2)N2CCCCC2)cc1 (stereo not given)	GLP-1R inv ag 4.47µM
CCN1C/C(=C/c2ccc(OC)c(O)c2)C(=O)/C(=C/c2ccc(OC)c(O)c2)C1	GLP-1R inv ag inconclusive, GLP1R cytotox inconclusive
COC(=O)c1c(C)[nH]c(/C=N/Nc2ccccc2)c1C	GLP-1R inv ag 10µM
O=C1CC(=C(c2ccccc2)c2ccccc2)C(=O)N1CCCCN1CCN(c2ccccc2)CC1	GLP-1R inv ag 1.3µM, GLP1R cytotox inconclusive
CCC[C@H]1CN(c2ccc(Br)cc2)C(=O)[C@@H]1CC(=O)Nc1ccccc1	GLP-1R inv ag 11.2µM
CCOC(=O)c1noc2ncn(Cc3ccc([N+](=O)[O-])cc3)c(=O)c12	none (no result: Integrin act MD, BRCA1 expr up, GLP-1R agonist)
Cc1cccnc1NC(=O)NC(=O)c1ccc(C(C)(C)C)s1	BRCA1 expr up 6.3µM
CCOc1ccc(-n2c(SCC(=O)N3CCC(C)CC3)nc3c([nH]c4ccccc43)c2=O)cc1	none (no result: Integrin act MD)
COc1ccccc1Nc1ncnc2c1c(C)c(C)n2CCCN(C)C	GLP-1R inv ag 2.2µM
C[C@H]1CN([C@@H](C)CO)C(=O)Cc2cc(NC(=O)CCC(F)(F)F)ccc2O[C@H]1CN(C)Cc1ccc(-c2ccccc2)cc1	GLP-1R inv ag 4.5µM
O=C(OC(C(=O)N1CCOCC1)c1ccccc1)c1c2c(nc3ccccc13)CCCC2 (stereo not given)	none (no result: Integrin act MD, GLP-1R agonist, GLP-1R inv ag, GLP1R cytotox)
Cc1ccc(NC(=O)C2CCCN(S(=O)(=O)c3cccc4cccnc34)C2)cc1Cl (stereo not given)	GLP-1R inv ag 10µM (no result: Integrin act MD, BRCA1 expr up, GLP-1R agonist)
O=C(Cc1ccccc1)N/N=C/c1ccc2c(c1)OCO2	BRCA1 expr up 1.3µM
CCOC(=O)c1c(C)c(-c2ccccc2)n(CC(=O)Nc2ccc(OCC)cc2)c1C	none (no result: Integrin act MD)
Cc1ccc(-c2nnc(Nc3ccc(O)cc3)c3ccccc23)cc1S(=O)(=O)NCC1CCCO1 (stereo not given)	none (no result: Integrin act MD, BRCA1 expr up, GLP-1R agonist)
COc1ccc2ncc3c(-c4ccc(C)c(C)c4)nn(CC(=O)NC4CCCCC4)c3c2c1	none (no result: Integrin act MD, BRCA1 expr up, GLP-1R agonist)
O=C(O)c1cc(N/N=C/c2c[nH]c3ccccc23)ccc1Cl	BRCA1 expr up 3.2µM
c1ccc(CCNc2ncnc3c2cnn3-c2ccccc2)cc1	BRCA1 expr up 4.5µM, GLP-1R inv ag inconclusive, GLP1R cytotox inconclusive
COC(=O)c1ccc(C23CC4(C2)[C@H](CN(Cc2cccnc2)[C@@H]4c2ccccc2)C3c2ccc(C(F)(F)F)cc2)cc1 (stereo not given in full)	GLP-1R inv ag inconclusive
N/C(=N\OC(=O)c1ccccc1)c1ccccn1	GLP-1R inv ag inconclusive
CCOC(=O)c1cccc(NC(=O)Cn2c(=O)nc(-c3ccccc3F)c3cc(Cl)ccc32)c1	none (no result: Integrin act MD, BRCA1 expr up, GLP-1R agonist)
c1ccc(OCCOc2ncnc3sccc23)cc1	BRCA1 expr up 7.1µM
COc1ccc(Cl)cc1C(=O)Nn1cnc2ccccc2c1=O	GLP1R cytotox inconclusive
CCCSc1nsc(NC(=O)C(c2ccccc2)c2ccccc2)n1	GLP-1R inv ag 3.2µM, GLP1R cytotox inconclusive
Cc1cc2nc(-c3ccc(NC(=O)c4ccccc4F)cc3)oc2cc1C	none (no result: Integrin act MD, BRCA1 expr up, GLP-1R agonist)
CCCCCCc1ccc(N2C[C@H](CCCCC)[C@@H](CC(=O)NCc3ccccc3)C2=O)cc1	GLP-1R inv ag 4.47µM
CC(=O)N(CCCN(C)C)CCC(C)CCC=C(C)C (stereo not given)	GLP-1R inv ag 4µM
Cc1cc(C)cc(NC(=O)c2cc(S(=O)(=O)NCCC3=CCCCC3)ccc2F)c1	GLP-1R inv ag inconclusive (no result: Integrin act MD, BRCA1 expr up, GLP-1R agonist)
Cc1ccc(C(=O)Nc2ccc(Br)cc2)cc1S(=O)(=O)N1CCOCC1	GLP-1R inv ag inconclusive (no result: Integrin act MD)
O=C(COc1ccc2ccccc2c1)Nc1ccc(O)c(-c2nc3ccccc3o2)c1	none (no result: Integrin act MD, GLP-1R agonist, GLP-1R inv ag, GLP1R cytotox)
CC(C)c1ccc(NC(=O)C(c2ccc3c(c2)OCO3)N2CCC3(CC2)OCCO3)cc1 (stereo not given)	GLP-1R inv ag inconclusive
